From PubChem BioAssay
Most compounds without a hit are left out; they make up all but 0.84% or so of the library.
SRC3 TRFRET art – TR-FRET detection interference compounds, artefact control for PPARgamma SRC-3 recruitment agonists, biochemical, TR-FRET ratio; TR-FRET artefact counter-screen, PPARgamma/SRC-3 format; hits give high values; TR-FRET ratio at 8 µM; actives 0.39% (n = 99,000); in the data active means TR-FRET ratio above about 2000
SRC1 TRFRET art – TR-FRET detection interference compounds, primary screen, artefact control for PPARgamma SRC-1 recruitment agonists, biochemical, TR-FRET emission ratio | AID 1051, 2008 | TR-FRET ratio at 8 µM | actives 0.34% (n = 99,000) | TR-FRET detection artefact counter-screen; hits give high values; in the data active means TR-FRET ratio above about 2300
PPARg SRC1 recr – PPARgamma agonists recruiting SRC-1 coactivator, primary screen, biochemical; actives 0.41% (n = 200,000); activation, % at 8 µM; PPARgamma-SRC-1 coactivator recruitment biochemical assay; AID 631, 2007; Peroxisome proliferator-activated receptor gamma (Homo sapiens), P37231; in the data active means activation above about 19%;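 further: 0% = DMSO and 100% = reference agonist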
Target sequence (P37231 whole entry, looked up): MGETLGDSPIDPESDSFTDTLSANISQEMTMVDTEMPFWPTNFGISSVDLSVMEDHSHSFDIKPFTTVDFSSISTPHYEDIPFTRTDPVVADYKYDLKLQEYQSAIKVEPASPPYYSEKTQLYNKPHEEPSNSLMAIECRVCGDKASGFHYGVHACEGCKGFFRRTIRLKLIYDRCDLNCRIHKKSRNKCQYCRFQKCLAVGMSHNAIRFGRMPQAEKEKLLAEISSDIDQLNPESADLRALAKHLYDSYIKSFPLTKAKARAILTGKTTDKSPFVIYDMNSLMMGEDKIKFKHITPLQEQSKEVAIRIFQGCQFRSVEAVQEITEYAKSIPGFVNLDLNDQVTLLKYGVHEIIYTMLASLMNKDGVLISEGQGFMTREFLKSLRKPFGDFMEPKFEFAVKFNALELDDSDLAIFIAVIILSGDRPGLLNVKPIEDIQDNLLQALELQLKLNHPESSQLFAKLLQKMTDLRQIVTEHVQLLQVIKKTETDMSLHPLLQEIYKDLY
SRC2 TRFRET art – TR-FRET signal artefacts, primary screen, artefact control for PPARgamma SRC-2 agonist project, biochemical; TR-FRET artefact counter-screen; hits give high values; TR-FRET ratio at 8 µM; actives 0.4% (n = 200,000); AID 1049, 2008; in the data active means TR-FRET ratio above about 2000
PPARg SRC-2 ag – agonists of PPARg-SRC-2 recruitment, primary screen, biochemical, HTS; Peroxisome proliferator-activated receptor gamma (Homo sapiens), P37231; PPARgamma LBD-SRC-2 recruitment; activation, % at 8 µM; actives 0.34% (n = 200,000);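 further: 0% = vehicle and 100% = reference agonist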
PPARg SRC3 recr – PPARgamma agonists recruiting SRC-3 coactivator, primary screen, biochemical; Peroxisome proliferator-activated receptor gamma (Homo sapiens), P37231; biochemical PPARgamma/SRC-3 coactivator recruitment assay; activation, % at 8 µM; actives 0.26% (n = 200,000); AID 731, 2007; in the data active means activation above about 23%;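 further: 0% = DMSO and 100% = reference agonist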
PPARg SRC2 ag – agonists of PPARgamma SRC-2 coactivator recruitment, confirmation, biochemical, HTS; AID 1297, 2008; biochemical SRC-2 recruitment by PPARgamma; shares compounds with PPARg SRC3 recr; actives 52% (n = 790); activation, % at 8 µM;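 further: 0% = vehicle alone and 100% = reference agonist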
PPARg SRC1 conf – PPARgamma agonists recruiting SRC-1 coactivator, confirmation, biochemical; PPARgamma–SRC-1 coactivator recruitment biochemical assay; shares compounds with PPARg SRC3 recr; activation, % at 8 µM; actives 43% (n = 790); in the data active means activation above about 20%;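 further: 0% = vehicle wells and 100% = reference agonist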
PPARg SRC3 conf – PPARgamma-driven SRC-3 coactivator recruitment agonists, confirmation, biochemical. activation, % at 8 µM. shares compounds with PPARg SRC3 recr. biochemical PPARgamma-SRC-3 coactivator recruitment, agonist mode. actives 29% (n = 790); in the data active means activation above about 24%;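 further: 0% = vehicle wells and 100% = reference agonist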
The depositor's hits bear a star. Unless noted, no stated cut-off is given here; in the data, active means activation above about 22%; inactive means the rest.

`CCC(C)NC(=O)CC(NS(=O)(=O)c1ccc(NC(C)=O)cc1)C(C)C` (stereo not drawn) gave SRC3 TRFRET art 1697, SRC1 TRFRET art 1624, PPARg SRC1 recr 9, SRC2 TRFRET art 1501, PPARg SRC-2 ag 5 and PPARg SRC3 recr -1.
Screening S=c1[nH]nc(-c2ccccn2)n1/N=C/c1ccc(-c2ccccc2Br)o1 returned SRC3 TRFRET art 4805*, SRC1 TRFRET art 5322*, PPARg SRC1 recr 69*, SRC2 TRFRET art 4475*, PPARg SRC-2 ag 129*, PPARg SRC3 recr 69*, PPARg SRC2 ag 82*, PPARg SRC1 conf 60* and PPARg SRC3 conf 53*.
For CCn1c(=O)cc(SCC(=O)Nc2ccc3c(c2)OCO3)c2ccccc21 the results were PPARg SRC1 recr 24*, SRC2 TRFRET art 2330*, PPARg SRC-2 ag 47*, PPARg SRC3 recr 32*, PPARg SRC2 ag 44*, PPARg SRC1 conf 32* and PPARg SRC3 conf 29*.
Screening C=CCCCCCCCC(=O)OC returned SRC3 TRFRET art 1763, SRC1 TRFRET art 1995, PPARg SRC1 recr 22*, SRC2 TRFRET art 1655, PPARg SRC-2 ag 13, PPARg SRC3 recr 5, PPARg SRC2 ag 5, PPARg SRC1 conf 4 and PPARg SRC3 conf 2.
Screening COc1cccc(C(=O)COC(=O)C(C)N2C(=O)C3C4C=CC(C4)C3C2=O)c1 (stereo not drawn) returned PPARg SRC1 recr 1, SRC2 TRFRET art 1493, PPARg SRC-2 ag 12 and PPARg SRC3 recr 2.
O=C(O)c1cn(-c2ccc(N3CCCC3)c(F)c2)c2c(F)c(F)c(F)cc2c1=O was read as SRC3 TRFRET art 3524*, SRC1 TRFRET art 4223*, PPARg SRC1 recr 67*, SRC2 TRFRET art 3278*, PPARg SRC-2 ag 68*, PPARg SRC3 recr 38*, PPARg SRC2 ag -5, PPARg SRC1 conf -4 and PPARg SRC3 conf 4.
Screening COc1ccc(S(=O)(=O)N(CC(=O)NCC2CCCO2)c2ccc(F)cc2)cc1OC (stereo not drawn) returned PPARg SRC1 recr 8, SRC2 TRFRET art 1477, PPARg SRC-2 ag 1 and PPARg SRC3 recr 13.
Screening COCCOC(=O)c1c(C)oc2ccc(OC(=O)COc3c(F)c(F)c(F)c(F)c3F)cc12 returned PPARg SRC1 recr -5, SRC2 TRFRET art 1535, PPARg SRC-2 ag -8 and PPARg SRC3 recr -3.
For CC(C)Nc1nc(Oc2ccc(Cl)cc2)cc(C(F)(F)F)n1 the results were PPARg SRC1 recr 11, SRC2 TRFRET art 1676, PPARg SRC-2 ag 23*, PPARg SRC3 recr 6, PPARg SRC2 ag 0, PPARg SRC1 conf 3 and PPARg SRC3 conf 0.
Cc1cccc(CSc2nc(N)c(C#N)c(-c3cccs3)c2C#N)c1 was read as PPARg SRC1 recr 7, SRC2 TRFRET art 1646, PPARg SRC-2 ag 23*, PPARg SRC3 recr 20, PPARg SRC2 ag 14, PPARg SRC1 conf 8 and PPARg SRC3 conf 8.
Screening N#Cc1cc2ccccc2nc1SCC(=O)Nc1ccc(S(=O)(=O)N2CCCC2)cc1 returned PPARg SRC1 recr 19*, SRC2 TRFRET art 3014*, PPARg SRC-2 ag 13, PPARg SRC3 recr 7, PPARg SRC2 ag 5, PPARg SRC1 conf 4 and PPARg SRC3 conf 3.
CCN(CC)c1ccc(NC(=O)/C=C/c2cc(Br)ccc2OC)cc1 was read as PPARg SRC1 recr 24*, SRC2 TRFRET art 1525, PPARg SRC-2 ag 17, PPARg SRC3 recr 13, PPARg SRC2 ag 1, PPARg SRC1 conf 4 and PPARg SRC3 conf 3.
For CCS(=O)(=O)Nc1ccc(-c2nnc(SCC(=O)c3ccc(NC(C)=O)c(OC)c3)o2)cc1 the results were PPARg SRC1 recr 31*, SRC2 TRFRET art 1680, PPARg SRC-2 ag 5, PPARg SRC3 recr 57*, PPARg SRC2 ag 8, PPARg SRC1 conf -1 and PPARg SRC3 conf 7.
CCOC(=O)c1cc(-c2ccc(OC(F)F)cc2)nc2c1c(=O)[nH]c(=O)n2C was read as SRC3 TRFRET art 1427, SRC1 TRFRET art 1624, PPARg SRC1 recr -4, SRC2 TRFRET art 1616, PPARg SRC-2 ag -12 and PPARg SRC3 recr -5.
Screening O=c1c2cccnc2[nH]c(=S)n1Cc1ccccc1 returned SRC3 TRFRET art 1522, SRC1 TRFRET art 1836, PPARg SRC1 recr 1, SRC2 TRFRET art 1514, PPARg SRC-2 ag 3 and PPARg SRC3 recr 2.
`COc1ccc(Br)cc1CNc1ccc(O)cc1` gave PPARg SRC1 recr 10, SRC2 TRFRET art 1752, PPARg SRC-2 ag 23*, PPARg SRC3 recr 18, PPARg SRC2 ag 7, PPARg SRC1 conf 5 and PPARg SRC3 conf 6.
Screening O=C(Nc1ccc(F)cc1F)c1csc(-c2ccncc2)n1 returned SRC3 TRFRET art 1707, SRC1 TRFRET art 1880, PPARg SRC1 recr 4, SRC2 TRFRET art 1625, PPARg SRC-2 ag 2 and PPARg SRC3 recr 4.
Screening CCn1c(=O)cc(SCC(=O)NCCCN2CCN(c3ccccc3F)CC2)c2ccccc21 returned PPARg SRC1 recr 65*, SRC2 TRFRET art 3692*, PPARg SRC-2 ag 79*, PPARg SRC3 recr 96*, PPARg SRC2 ag 42*, PPARg SRC1 conf 27* and PPARg SRC3 conf 29*.
`Cc1ccc(-n2c(SCC(=O)N(C)C3CCS(=O)(=O)C3)nc3ccccc3c2=O)cc1` (stereo not drawn) gave SRC3 TRFRET art 1748, SRC1 TRFRET art 1877, PPARg SRC1 recr 5, SRC2 TRFRET art 1774, PPARg SRC-2 ag 8 and PPARg SRC3 recr -3.
Screening CN(C)c1ccc(/C=C/c2ccc3c4ccccc4ccc3[n+]2-c2ccccc2)cc1 returned SRC3 TRFRET art 2137*, SRC1 TRFRET art 2287, PPARg SRC1 recr 47*, SRC2 TRFRET art 2446*, PPARg SRC-2 ag 49*, PPARg SRC3 recr 28*, PPARg SRC2 ag 30*, PPARg SRC1 conf 20* and PPARg SRC3 conf 23.
